Where a name gives a salt, the structure may show the parent alone.
Tested on: MDA-MB-468
Assay: phospho-S6 immunofluorescence (DAPI-normalised), per-plate z-score; higher = higher phospho-S6 signal (less pathway suppression)
Conditions: 24 h
Procedure: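 GPCR-targeted compound library (MedChemExpress HY-L006) tested on MDA-MB-468 PTEN-null TNBC cells in 384-well plates at 0.1, 1 or 10 uM, combined with vehicle, GDC0941 450 nM or lapatinib 1 uM, for 24 h. Phospho-S6 (S240/244) immunofluorescence normalised to DAPI and expressed as a per-plate z-score; values are the mean of biological triplicates.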

Structure (SMILES) | phospho-S6 immunofluorescence (z-score) (co-treatment: GDC0941 450 nM) | phospho-S6 immunofluorescence (z-score) (co-treatment: lapatinib 1 uM) | phospho-S6 immunofluorescence (z-score) (co-treatment: vehicle)
CC1(C)O[C@@H]2C[C@H]3[C@@H]4C[C@H](F)C5=CC(=O)C=C[C@]5(C)[C@@]4(F)[C@@H](O)C[C@]3(C)[C@]2(C(=O)CO)O1 [Fluocinolone (Acetonide)] (compound 10 µM) | -0.92 | 0.83 | -0.53
CCCc1nc2c(C)cc(-c3nc4ccccc4n3C)cc2n1Cc1ccc(-c2ccccc2C(=O)O)cc1 [Telmisartan] (compound 10 µM) | 0.54 | 1.6 | 0.35
CNS(=O)(=O)CCc1ccc2[nH]cc(C3CCN(C)CC3)c2c1 [Naratriptan (hydrochloride)] (compound 10 µM) | -0.23 | 0.4 | 0.18
CNCC(O)c1ccc(O)c(O)c1 [L-Epinephrine] (compound 10 µM) | 0.44 | 2.36 | -0.3
CN1CCN(C2=Nc3cc(Cl)ccc3Nc3ccccc32)CC1 [Clozapine] (compound 10 µM) | -0.16 | -0.32 | -0.32
CCc1cc(-c2noc(-c3cc(OC)nc(C4CCCC4)c3)n2)cc(C)c1OC[C@@H](O)CO [Cenerimod] (compound 10 µM) | -3.08 | -4.72 | -4.14
OC[C@@H](O)CN1CCN(c2ccccc2)CC1 [Levodropropizine] (compound 10 µM) | -0.63 | 0.66 | -0.68
CCc1cnc(N2CCC(c3nc(COc4ccc(-n5cnnn5)cc4)cs3)CC2)nc1 (compound 10 µM) | -3.23 | -3.56 | -6.72
CC(C)NCC(O)COc1cccc2ccccc12 (configuration not stated) [Propranolol (hydrochloride)] (compound 10 µM) | 0.53 | 0.73 | 0.21

Source: the supplement of paper PMC7411640
